Source: PubChem BioAssay (NCATS)
Records with an inconclusive call do not appear. Active and inactive are the calls of the source. Calls come from the whole dose curve; as a rule, active = well fitted cell-killing curve with a large enough effect; inconclusive = small, poorly fitted or top-dose-only effect, or effect the other way; inactive = no such curve, though single readings can be large or run the other way.

Test: Quantitative High-Throughput drug screen in 47 multiple myeloma cell lines against the NCATS MIPE library collection: U266_ATCC cell viability assay (AID 1919864); note: nearly all actives have a fitted effect of over 35% in size
Settings: U266 myeloma viability, CellTiter-Glo ATP luminescence, 48 h; series mostly up to 45.8 µM
Description: PI: Beverly A. Mock Ph.D.
Laboratory of Cancer Biology and Genetics,
Center for Cancer Research, National Cancer Institute,
National Institute of Health, Bethesda, Maryland
Drug resistance and disease progression are common in multiple myeloma (MM) patients, underscoring the need for new therapeutic combinations. […] We hypothesized that effective combinations would reduce MYC expression and enhance p16 activity. […] These preclinical data identify potentially useful drug combinations for evaluation in drug-resistant MM and reveal potential mechanisms of combined drug sensitivity.
Described herein is the primary MIPE qHTS used to cherrypick compounds. Validated compounds were then further tested for potential synergistic activiy.
[1] Peat TJ, Gaikwad SM, Dubois W, Gyabaah-Kessie N, Zhang S, Gorjifard S, Phyo Z, Andres M, Hughitt VK, Simpson RM, Miller MA, Girvin AT, Taylor A, Williams D, D'Antonio N, Zhang Y, Rajagopalan A, Flietner E, Wilson K, Zhang X, Shinn P, Klumpp-Thomas C, McKnight C, Itkin Z, Chen L, Kazandijian D, Zhang J, Michalowski AM, Simmons JK, Keats J, Thomas CJ, Mock BA. Drug combinations identified by high-throughput screening promote cell cycle transition and upregulate Smad pathways in myeloma. Cancer Lett. 2023 Aug 1;568:216284. doi: 10.1016/j.canlet.2023.216284. Epub 2023 Jun 24. PMID: 37356470; PMCID: PMC10408729.
SEQUENCE No. (e.g., 1, 2, 3, etc.); […] (e.g., Cells, Incubation, Reagent, etc.); VALUE and DESCRIPTION.
1; Cells; 5 uL; white, solid bottom 1536-well Greiner assay plate.
2; Compounds; 23 nL; Kalypsis pin tool (Wako USA) equipped with a 1536-well pin head to transfer to the assay plates.
3; Incubation; 48 hours; 37C incubation.
4; Reagent;5uL; CellTiter Glo (Promega).
5; Detector; 425V; Luminescence; Viewlux PerkinElmer.
NOTES (numbers refer to Sequence numbers above)
1. The cell-based screening methods employed in this study were like those previously published. Briefly, the corresponding myeloma cell lines were screened in 1,536-well plates with 500 cells, 5-uL per well for inhibition of cell viability (assessed by measuring ATP levels with CellTiterGlo).
2. NCATS MIPE 4.0 library of approved and investigational drugs were added using the Kalypsis pin tool. Wells treated with DMSO only for 100% viability and media only for 0% viability were used as controls.
3. The assay plates were covered and incubated for 48 hours in a 37C, 5% CO2 incubator with controlled humidity.
4. After 48 hours, CellTilter-GloTM luminescent substrate mix (Promega) reagent was added to the assay plate and plates we incubated for 5 min at room temperature.
5. Signal was measured as median relative luminescence units on a ViewLux (PerkinElmer) multiplate reader.
[1] Heske CM, Davis MI, Baumgart JT, Wilson K, Gormally MV, Chen L, Zhang X, Ceribelli M, Duveau DY, Guha R, Ferrer M, Arnaldez FI, Ji J, Tran HL, Zhang Y, Mendoza A, Helman LJ, Thomas CJ. Matrix Screen Identifies Synergistic Combination of PARP Inhibitors and Nicotinamide Phosphoribosyltransferase (NAMPT) Inhibitors in Ewing Sarcoma. Clin Cancer Res. 2017 Dec 1;23(23):7301-7311. doi: 10.1158/1078-0432.CCR-17-1121. Epub 2017 Sep 12. PMID: 28899971; PMCID: PMC6636827.
Potency is the fitted concentration of half-maximal effect.

Compound | Potency
CNC(=O)c1ccc(N2C(=S)N(c3ccc(C#N)c(C(F)(F)F)c3)C(=O)C23CCC3)cc1F | 8.33 µM (active)
CC(O)(CS(=O)(=O)c1ccc(F)cc1)C(=O)Nc1ccc(C#N)c(C(F)(F)F)c1 (stereo not drawn) | 0.743 µM (active)
C=C(C)[C@H]1Cc2c(ccc3c2O[C@@H]2COc4cc(OC)c(OC)cc4[C@@H]2C3=O)O1 | 0.332 µM (active)
CCCC(C)(COC(N)=O)COC(=O)NC(C)C (stereo not drawn) | inactive
CN(C)CCc1ccc(O)cc1 | inactive
CN(C)[C@@H]1C(=O)C(C(N)=O)=C(O)[C@@]2(O)C(=O)C3=C(O)c4c(O)cccc4[C@@](C)(O)[C@H]3C[C@@H]12 | inactive
O=C(O)C(=O)c1cn(Cc2ccccc2)c2ccc(-c3ccc(OC(F)(F)F)cc3)cc12 | 23.5 µM (active)
CNC(=O)N1N=C(c2ccc(N)cc2)c2cc3c(cc2CC1C)OCO3 (stereo not drawn) | 3.72 µM (active)
Cc1cc(SCc2sc(-c3ccc(C(F)(F)F)c(F)c3)nc2C)ccc1OCC(=O)O | 18.7 µM (active)
N[C@@H](Cc1ccc(N(CCCl)CCCl)cc1)C(=O)O | 16.6 µM (active)
O=c1[nH]c2ccccc2n1CCCN1CCC(n2c(=O)[nH]c3cc(Cl)ccc32)CC1 | inactive
CNCC(O)c1ccc(O)cc1 (stereo not drawn) | inactive
C[C@@H]1O[C@@H](O[C@H]2C[C@@H](O)[C@]3(CO)[C@H]4[C@H](O)C[C@]5(C)[C@@H](C6=CC(=O)OC6)CC[C@]5(O)[C@@H]4CC[C@]3(O)C2)[C@H](O)[C@H](O)[C@H]1O | 0.0209 µM (active)
C#CCN(C)[C@H](C)Cc1ccccc1 | inactive
C[C@@H]1[C@@H](CC(C[C@H]2O[C@@H]3O[C@]4(C)CC[C@@H]5[C@H](C)CC[C@@H]([C@H]2C)[C@@]35OO4)C[S+](=O)([O-])c2ccc(COC(=O)N(C)C)cc2)O[C@@H]2O[C@]3(C)CC[C@H]4[C@H](C)CC[C@@H]1[C@@]24OO3 (stereo partly drawn) | 0.372 µM (active)
COc1ccc(C(=O)c2c(C)n(CCN3CCOCC3)c3ccccc23)cc1 | inactive
NCC1(CC(=O)O)CCCCC1 | inactive
COC1(CS(=O)c2ccccc2)CCN(CCc2c[nH]c3ccc(F)cc23)CC1 (stereo not drawn) | inactive
O=C1CC[C@@]2(O)[C@H]3Cc4ccc(O)c5c4[C@@]2(CCN3CC2CC2)[C@H]1O5 | inactive
CC1=C2C[C@@H]3[C@@H](CC=C4C[C@@H](O)CC[C@@]43C)[C@@H]2CC[C@]12O[C@H]1C[C@H](C)CN[C@H]1[C@H]2C | 20.9 µM (active)
CC(C)CC(N(C)C)C1(c2ccc(Cl)cc2)CCC1 (stereo not drawn) | 4.18 µM (active)
COC[C@H]1OC(=O)c2coc3c2[C@@]1(C)C1=C(C3=O)C2CCC(=O)[C@@]2(C)C[C@H]1OC(C)=O (stereo partly drawn) | 20.9 µM (active)
Cc1sc2c(c1C)C(c1ccc(Cl)cc1)=N[C@@H](CC(=O)OC(C)(C)C)c1nnc(C)n1-2 | 0.148 µM (active)
